Sampled rows, rich in hits. Any-hit rate of the full collection: about 1.5%.
TLR9-MyD88 inh: blocks human TLR9 binding to MyD88. inhibition, % at 4.98 µM. CHO BLA complementation TLR9-MyD88, CCF4 FRET ratio. hit rate 0.21% among 340,000;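 active = inhibition above the mean over all tested compounds plus 3 SD, cut at about 21% in these data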;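 note: 0% = DMSO only wells and 100% = clavulanate BLA inhibitor control wells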
NOD2-RIPK2 inh: inhibitors of human NOD2-RIPK2 interaction. AID 624267. inhibition, % at 4.98 µM. CHO BLA complementation NOD2-RIPK2, CCF4 ratio. O43353. hit rate 0.38% among 360,000; in the data active = inhibition above about 21%;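 note: 0% = vehicle only and 100% = reference blocker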
ABHD5 PLIN5 PPI: inhibitors of human ABHD5-perilipin-5 interaction. Q00G26+Q8WTS1. Split G. princeps luciferase complementation, luminescence, 4 h. inhibition, % at 4 µM. hit rate 0.78% among 360,000;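 active = inhibition above the mean inhibition across every tested compound plus 3 SD, cut at about 22% in these data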;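 note: 0% = DMSO only wells and the 100% control is not disclosed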
B2AR ag: activates human beta-2 adrenergic receptor causing internalization; Am2.2-beta2AR cells, FAP receptor internalization, flow cytometry; response, % (concentration not given with the values); hit rate 0.43% among 340,000; AID 504454;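 active = response above a set limit, near 3 SD of response in nonfluorescent compounds, cut at about 42% in these data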
TLR4-MyD88 BLA: blocks binding of human TLR4 to MyD88; HeLa CL3-4 TLR4/MyD88 BLA complementation, FRET ratio; O00206+Q99836; hit rate 0.18% among 200,000; inhibition, % at 8.4 µM; in the data active = inhibition above about 25%;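 note: 0% = vehicle and 100% = reference inhibitor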
Target sequence (O00206 whole entry, looked up): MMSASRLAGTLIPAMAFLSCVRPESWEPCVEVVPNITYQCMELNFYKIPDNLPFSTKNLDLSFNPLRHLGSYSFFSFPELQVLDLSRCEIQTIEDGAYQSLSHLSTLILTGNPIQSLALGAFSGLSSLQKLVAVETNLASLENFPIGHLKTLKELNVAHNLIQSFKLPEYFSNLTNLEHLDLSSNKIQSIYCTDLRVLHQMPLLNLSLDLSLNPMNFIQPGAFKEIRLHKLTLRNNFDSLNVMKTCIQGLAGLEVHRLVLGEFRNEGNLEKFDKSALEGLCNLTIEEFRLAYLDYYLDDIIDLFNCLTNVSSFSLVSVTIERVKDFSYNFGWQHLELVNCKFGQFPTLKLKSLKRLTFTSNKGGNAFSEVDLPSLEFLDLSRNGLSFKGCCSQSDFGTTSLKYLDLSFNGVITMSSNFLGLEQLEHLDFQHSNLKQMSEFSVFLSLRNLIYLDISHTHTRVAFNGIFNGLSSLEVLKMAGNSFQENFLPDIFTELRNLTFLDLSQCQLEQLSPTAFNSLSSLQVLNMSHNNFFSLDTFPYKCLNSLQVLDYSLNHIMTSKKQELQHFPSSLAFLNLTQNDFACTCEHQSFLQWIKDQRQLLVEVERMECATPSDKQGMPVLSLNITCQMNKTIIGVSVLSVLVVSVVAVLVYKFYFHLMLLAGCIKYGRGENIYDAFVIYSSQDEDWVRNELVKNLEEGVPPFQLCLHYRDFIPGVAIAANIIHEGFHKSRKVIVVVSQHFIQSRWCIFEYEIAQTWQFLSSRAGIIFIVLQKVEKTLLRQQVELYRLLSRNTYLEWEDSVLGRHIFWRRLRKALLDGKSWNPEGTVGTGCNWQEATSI
Target sequence (Q99836 whole entry, looked up): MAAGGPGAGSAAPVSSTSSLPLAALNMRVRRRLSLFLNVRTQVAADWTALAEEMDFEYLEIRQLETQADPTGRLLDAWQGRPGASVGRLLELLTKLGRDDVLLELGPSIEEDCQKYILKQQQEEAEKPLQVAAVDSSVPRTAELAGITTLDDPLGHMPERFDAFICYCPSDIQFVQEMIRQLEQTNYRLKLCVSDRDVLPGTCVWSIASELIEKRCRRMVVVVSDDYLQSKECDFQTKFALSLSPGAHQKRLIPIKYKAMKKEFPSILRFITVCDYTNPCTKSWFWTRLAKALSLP
NTR1 agonist: agonists of human neurotensin receptor NTR1. hit rate 0.17% among 330,000. activation, % at 20 µM. AID 493036. NTR1-U2OS beta-arrestin-GFP spot imaging, agonist mode. P30989;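 active = activation at or above 40% of the spot to cytoplasm intensity ratio, with at least 20 cells analyzed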;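 note: 0% = DMSO without peptide and 100% = 100 nM NTR1 peptide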
ABHD5-PLIN5 conf: confirmation of human ABHD5-PLIN5 interaction inhibitors. shares compounds with ABHD5 PLIN5 PPI. biochemical ABHD5-PLIN5 interaction, luminescence. inhibition, % at 4 µM. hit rate 67% among 2,200. AID 651612; in the data active = inhibition above about 23%;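 note: 0% = DMSO vehicle wells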
HNF4 split-luc: counter-screen for ABHD5-PLIN5 inhibitors: HNF4 split-luciferase. AID 651674. hit rate 77% among 2,200. inhibition, % at 4 µM. HNF4 dimerization, luminescence, biochemical. shares compounds with ABHD5 PLIN5 PPI;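 active = mean inhibition across replicate wells exceeding the computed hit threshold, cut at about 13% in these data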;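 note: light from luciferase halves that rejoin when HNF4 fusion proteins dimerize; 0% = DMSO only wells and the 100% control is not given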
Numbers without * were called inactive; nt = no result given.

SMILES | TLR9-MyD88 inh | NOD2-RIPK2 inh | ABHD5 PLIN5 PPI | B2AR ag | TLR4-MyD88 BLA | NTR1 agonist | ABHD5-PLIN5 conf | HNF4 split-luc
CCOC(=O)C1(C)CCCN(C(=O)c2ccc3c(c2)CCO3)C1 (centres undefined) | nt | 2.3 | 2.4 | nt | nt | nt | nt | nt
CCOc1cc(/C=C/C(=O)c2ccc(OC)c(CN3CCOCC3)c2)cc(Br)c1O | 3.0 | 4.2 | 23.4* | -26.8 | nt | 6.3 | 29.6* | 23.9*
COc1ccc(OC(=O)c2cnc3n(c2=O)CCS3)cc1 | 5.0 | -11.4 | 40.8* | 4.6 | nt | 1.5 | 0.0 | 1.2
COC(=O)C1(C(=O)OC)c2ccccc2CN(S(=O)(=O)c2ccc(C)cc2)C1CC(C)=O (centres undefined) | nt | -9.9 | -5.0 | nt | nt | nt | nt | nt
O=C(N/N=C/C=C/c1ccco1)c1ccccc1Cl | 8.4 | -4.8 | 32.7* | 2.8 | -9.7 | -0.5 | 32.3* | 37.2*
CC(C)c1ccc(-n2c(-c3ccccc3)c[n+]3c2CCc2ccccc2-3)cc1 | -4.9 | 11.7 | 2.1 | -9.2 | 25.0 | nt | nt | nt
C=CCn1c(SCC(C)=O)nc2scc(-c3ccco3)c2c1=O | 2.6 | 1.5 | 33.6* | 6.9 | nt | 1.8 | 53.7* | 85.3*
COc1cc(/C=C2\CCC(C)C3=C(c4cc(OC)c(OC)c(OC)c4)C(C#N)=C(N)OC32)cc(OC)c1OC (centres undefined) | -5.5 | -19.9 | -4.0 | -7.6 | nt | nt | nt | nt
O=[N+]([O-])c1ccc(N2CCN(S(=O)(=O)c3ccccc3)CC2)cc1NCCN1CCOCC1 | -1.0 | -9.6 | 23.3* | 19.6 | -3.4 | 7.8 | 1.6 | 8.8
CN(C)CCCN(C(=O)c1ccc2c(c1)CCCC2)c1nc2ccc(Cl)cc2s1 | -0.1 | 9.2 | 28.2* | 27.4 | 9.9 | 11.8 | 10.6 | 10.0
O=C1/C(=C/c2ccncc2)CCC/C1=C\c1ccncc1 | -3.5 | 20.7 | 99.4* | 46.8* | 16.6 | nt | 104.1* | 109.2*
CCC12C(=Nc3c(Cl)cccc31)C[C@@H]1CCN3C(=O)CCC[C@H]2[C@H]13 (some centres undefined) | 2.5 | -0.6 | -4.8 | -0.2 | nt | nt | nt | nt
C=C(C(=O)c1ccccc1)C(NC(C)(C)C)c1ccccc1 (centres undefined) | -8.8 | 4.5 | 41.8* | 28.9 | nt | nt | 65.4* | 53.8*
CC(=O)Oc1c(Cl)cc(N(C(C)=O)S(=O)(=O)c2ccccc2)c2ccccc12 | nt | -2.3 | 57.9* | 8.2 | nt | 0.8 | 48.5* | 14.8*
COc1cccc(CNC(=O)[C@@H]2CCCN2C(=O)[C@H]2CCCCN2C(=O)c2ccccc2)c1 | nt | 2.0 | -1.6 | nt | nt | nt | nt | nt
Cc1ccc(C(=O)Nc2nc3ccccc3c(=O)s2)cc1 | -2.1 | -8.4 | 28.7* | -8.0 | 7.6 | 0.2 | 5.8 | -9.9
Cc1ccc([C@H]2C[C@@H](O)[C@H](n3cc(C4CC4)nn3)CN2CC2CCCCC2)cc1 | 2.5 | -2.5 | -14.7 | nt | nt | nt | nt | nt
COc1cc(SC#N)ccc1N=Cc1c(C)[nH]n(-c2ccc(C)cc2C)c1=O | -0.7 | -11.5 | 26.8* | 12.9 | 4.6 | 3.6 | 38.2* | 26.2*
COc1cccc2sc(N(CCCN(C)C)C(=O)COc3ccc(Cl)cc3)nc12 | 4.5 | 11.4 | 28.7* | 10.2 | -0.6 | 2.0 | 23.1* | 8.3
Cc1cccc(NC(=O)c2cc(NC(=O)C3CCCCC3C(=O)O)ccc2N2CCOCC2)c1 (centres undefined) | -1.6 | 7.2 | 0.2 | 10.2 | nt | 0.9 | nt | nt
O=[N+]([O-])c1ccc(C2CN=C(Nc3ccccc3)S2)cc1 (centres undefined) | -2.7 | -4.1 | -4.9 | 13.7 | 9.7 | 0.8 | nt | nt
Cc1cccc(N2CCN(C(=S)Nc3ccc4nc(N5CCN(C)CC5)cc(C)c4c3)CC2C)c1 (centres undefined) | 4.6 | 1.0 | 24.6* | 15.2 | 10.5 | 4.4 | 9.8 | -4.2
CCSc1nnc(-c2c[nH]c3ccccc23)o1 | -3.7 | 5.2 | 98.4* | 0.0 | nt | 1.9 | 5.4 | 3.8
Brc1ccc(C2=CC(c3cccs3)n3ncnc3N2)cc1 (centres undefined) | 13.0 | 13.7 | -6.5 | -4.5 | 1.9 | 13.0 | nt | nt
CC1(C(=O)Nc2cnc3ccccc3c2)CCN1Cc1ccc(OC(F)(F)F)cc1 (centres undefined) | nt | 13.1 | -4.1 | nt | nt | nt | nt | nt
SMILES | TLR9-MyD88 inh | NOD2-RIPK2 inh | ABHD5 PLIN5 PPI | B2AR ag | TLR4-MyD88 BLA | NTR1 agonist | ABHD5-PLIN5 conf | HNF4 split-luc
CCCCCCCCOC(=O)c1cc([N+](=O)[O-])c(Sc2ncnc3nc[nH]c23)c([N+](=O)[O-])c1 | -9.4 | 17.8 | 28.1* | 99.2* | nt | nt | 99.0* | 89.9*
COc1ccc(OC)c2sc(NC(=O)C(C)C)nc12 | 0.5 | -10.9 | 4.5 | -14.0 | -3.6 | 3.2 | nt | nt
CCOC(=O)c1c(NC(C)=O)sc2c(OCCN(CC)CC)c(Br)ccc12 | 2.5 | 9.8 | 6.5 | 5.5 | -10.8 | 31.8 | nt | nt
O=c1cc(-c2ccc(O)c(O)c2)oc2cc(O[C@@H]3O[C@H](CO)[C@@H](O)[C@H](O)[C@H]3O)cc(O)c12 | -1.7 | 10.6 | 1.1 | -1.6 | nt | -1.5 | nt | nt
CCCCC[C@@H](C)N1C[C@H](COCc2ccccc2)Oc2cc(N3CCC[C@@H]3CO)ccc2S1(=O)=O | nt | -6.5 | -8.7 | nt | nt | nt | nt | nt
O=c1[nH]c(/C=C/c2ccc([N+](=O)[O-])cc2)c([N+](=O)[O-])c(=O)[nH]1 | -6.8 | -13.9 | 49.8* | 5.2 | nt | -1.2 | 84.6* | 79.2*
C=CCn1c(NCc2cc(Cl)ccc2O)nc2ccccc21 | 0.7 | 1.8 | 6.6 | -4.2 | nt | 2.7 | nt | nt
COc1cccc(-c2nc3nc(C)cc(C)n3c2Nc2c(C)cccc2C)c1 | nt | 3.9 | -0.4 | nt | nt | nt | nt | nt
Cc1cc(Br)cn2c(Cc3ccccc3)c(-c3cccc(Cl)c3)nc12 | nt | 2.4 | -3.0 | nt | nt | nt | nt | nt
O=C1/C(=C/c2ccncc2)CCc2ccccc21 | -5.5 | -3.9 | 34.4* | 2.8 | nt | 2.7 | 62.3* | 59.0*
CN1OC[C@@H]2CN3C(=O)N(c4ccccc4)c4ccccc4[C@@H]3C[C@@H]21 | nt | 0.0 | -1.2 | nt | nt | nt | nt | nt
COc1ccc(C(=O)/C=C/c2ccc(OC)c(O)c2)c(F)c1 | 10.2 | 5.9 | 29.4* | 18.5 | 4.3 | 10.1 | 55.4* | 49.7*
Cc1ccc(S(=O)(=O)n2cccc2/C=C/[N+](=O)[O-])cc1 | 6.2 | 12.1 | 46.5* | nt | nt | nt | 101.1* | 102.0*

From PubChem BioAssay
